# Out of some 5,500 compounds screened, about 2,000 (36%) were called active. Inconclusive results (about 18%) are left out. This is one part of the list. Unmarked numbers belong to inactive results. No stated cut-off is given here; in the data, active means normalized growth mostly below about 0.91 (no sharp cut-off); inconclusive means no clear call, values can overlap the other calls; inactive means mostly above about 0.92.
# Experiment: chemical genetic growth profiling, strain panel (AID 1159580);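 further: tested at 20 µM; growth read once vehicle control cultures reached saturation at 30 °C; 1 = growth at the plate median or of vehicle wells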
# Conditions: S. cerevisiae deletion strains, growth OD
# [1] = locus YHR030C, strain SLT2, stronger effect = lower value
# [2] = locus YHR079C, strain IRE1, stronger effect = lower value
# [3] = locus YJL095W, strain BCK1, stronger effect = lower value
# [4] = locus YJR066W, strain TOR1, stronger effect = lower value
# [5] = locus YLR113W, strain HOG1, stronger effect = lower value
# [6] = locus YNL183C, strain NPR1, stronger effect = lower value
# [7] = locus YOR231W, strain MKK1, stronger effect = lower value
# [8] = locus YPL256C, strain CLN2, stronger effect = lower value
compound,measurement,setting,value
N#C/C(=C\c1ccc(C(F)(F)F)cc1)c1ccc(O)cc1,normalized growth,"locus YAR019C, strain CDC15, stronger effect = lower value",0.969
same,normalized growth,"locus YBL105C, strain PKC1, stronger effect = lower value",0.968
same,normalized growth,"locus YBR135W, strain CKS1, stronger effect = lower value",0.965
same,normalized growth,"locus YBR136W, strain MEC1, stronger effect = lower value",0.97
same,normalized growth,"locus YBR160W, strain CDC28, stronger effect = lower value",0.976
same,normalized growth,"locus YDL017W, strain CDC7, stronger effect = lower value",0.966
same,normalized growth,"locus YDL028C, strain MPS1, stronger effect = lower value",0.976
same,normalized growth,"locus YDL101C, strain DUN1, stronger effect = lower value",0.979
same,normalized growth,"locus YDL108W, strain KIN28, stronger effect = lower value",0.972
same,normalized growth,"locus YDL132W, strain cdc53, stronger effect = lower value",0.973
same,normalized growth,"locus YDL214C, strain PRR2, stronger effect = lower value",0.478 (active)
same,normalized growth,"locus YDR052C, strain DBF4, stronger effect = lower value",0.988
same,normalized growth,"locus YDR054C, strain cdc34, stronger effect = lower value",0.96
same,normalized growth,"locus YDR226W, strain ADK1, stronger effect = lower value",0.969
same,normalized growth,"locus YDR477W, strain SNF1, stronger effect = lower value",0.497 (active)
same,normalized growth,"locus YER123W, strain YCK3, stronger effect = lower value",0.508 (active)
same,normalized growth,"locus YER133W, strain GLC7, stronger effect = lower value",0.492 (active)
same,normalized growth,"locus YFL009W, strain cdc4, stronger effect = lower value",0.967
same,normalized growth,"locus YFL029C, strain CAK1, stronger effect = lower value",0.978
same,normalized growth,"locus YFR003C, strain YPI1, stronger effect = lower value",0.971
same,normalized growth,"locus YFR019W, strain FAB1, stronger effect = lower value",0.647 (active)
same,normalized growth,"locus YFR028C, strain CDC14, stronger effect = lower value",0.964
same,normalized growth,"locus YGR040W, strain KSS1, stronger effect = lower value",0.53 (active)
same,normalized growth,"locus YGR052W, strain FMP48, stronger effect = lower value",0.5 (active)
same,normalized growth,"locus YGR092W, strain DBF2, stronger effect = lower value",0.365 (active)
same,normalized growth,[1],0.308 (active)
same,normalized growth,[2],0.334 (active)
same,normalized growth,"locus YHR082C, strain KSP1, stronger effect = lower value",0.492 (active)
same,normalized growth,"locus YHR205W, strain SCH9, stronger effect = lower value",0.359 (active)
same,normalized growth,"locus YIL147C, strain SLN1, stronger effect = lower value",0.974
same,normalized growth,[3],0.464 (active)
same,normalized growth,"locus YJL128C, strain PBS2, stronger effect = lower value",0.913
same,normalized growth,"locus YJL157C, strain FAR1, stronger effect = lower value",0.47 (active)
same,normalized growth,"locus YJR016C, strain ILV3, stronger effect = lower value",0.974
same,normalized growth,"locus YJR066W, strain TOR1 (second series), stronger effect = lower value",0.29 (active)
same,normalized growth,[4],0.435 (active)
same,normalized growth,"locus YKL048C, strain ELM1, stronger effect = lower value",0.411 (active)
same,normalized growth,"locus YKL067W, strain YNK1, stronger effect = lower value",0.525 (active)
same,normalized growth,"locus YKL101W, strain HSL1, stronger effect = lower value",0.465 (active)
same,normalized growth,"locus YKL193C, strain SDS22, stronger effect = lower value",0.972
same,normalized growth,"locus YKL203C, strain TOR2, stronger effect = lower value",0.428 (active)
same,normalized growth,[5],0.431 (active)
same,normalized growth,"locus YLR133W, strain CKI1, stronger effect = lower value",0.498 (active)
same,normalized growth,"locus YLR403W, strain SFP1, stronger effect = lower value",0.445 (active)
same,normalized growth,"locus YML070W, strain DAK1, stronger effect = lower value",0.535 (active)
same,normalized growth,"locus YMR001C, strain CDC5, stronger effect = lower value",0.96
same,normalized growth,"locus YMR205C, strain PFK2 (second series), stronger effect = lower value",0.54 (active)
same,normalized growth,"locus YMR277W, strain FCP1, stronger effect = lower value",0.963
same,normalized growth,"locus YNL006W, strain LST8, stronger effect = lower value",0.959
same,normalized growth,"locus YNL020C, strain ARK1, stronger effect = lower value",0.45 (active)
same,normalized growth,"locus YNL161W, strain CBK1, stronger effect = lower value",0.967
same,normalized growth,[6],0.467 (active)
same,normalized growth,"locus YNL207W, strain RIO2, stronger effect = lower value",0.961
same,normalized growth,"locus YNL222W, strain SSU72, stronger effect = lower value",0.964
same,normalized growth,"locus YNL307C, strain MCK1 (second series), stronger effect = lower value",0.395 (active)
same,normalized growth,"locus YOL078W, strain AVO1, stronger effect = lower value",0.973
same,normalized growth,"locus YOL136C, strain PFK27, stronger effect = lower value",0.492 (active)
same,normalized growth,"locus YOR061W, strain CKA2, stronger effect = lower value",0.43 (active)
same,normalized growth,"locus YOR119C, strain RIO1, stronger effect = lower value",0.498 (active)
same,normalized growth,[7],0.469 (active)
same,normalized growth,"locus YOR329C, strain SCD5, stronger effect = lower value",0.962
same,normalized growth,"locus YPL031C, strain PHO85, stronger effect = lower value",0.421 (active)
same,normalized growth,"locus YPL153C, strain RAD53, stronger effect = lower value",0.444 (active)
same,normalized growth,"locus YPL204W, strain HRR25, stronger effect = lower value",0.453 (active)
same,normalized growth,"locus YPL209C, strain IPL1, stronger effect = lower value",0.965
same,normalized growth,[8],0.427 (active)
same,normalized growth,"locus YPR025C, strain CCL1, stronger effect = lower value",0.971
same,normalized growth,"locus YPR106W, strain ISR1, stronger effect = lower value",0.965
same,normalized growth,"locus YPR111W, strain DBF20, stronger effect = lower value",0.953
same,normalized growth,"strain NNK1, stronger effect = lower value",0.95
same,normalized growth,"strain TSCII, stronger effect = lower value",0.967
CC(O)Cn1cnc2c1c(=O)n(C)c(=O)n2C (centres undefined),normalized growth,[1],1.05
same,normalized growth,[2],1.07
same,normalized growth,[3],1.05
same,normalized growth,[4],0.991
same,normalized growth,[5],1.04
same,normalized growth,[6],1
same,normalized growth,[7],1.03
same,normalized growth,[8],1.04

# Reference: PubChem BioAssay AID1159580 (chemical genetic matrix, 2015)
